Assay results as given in PubChem BioAssay AID2551 (National Center for Advancing Translational Sciences (NCATS), 2010).
About 17,000 (5.5%) of roughly 310,000 compounds were called active. Another 11% or so got no clear call; they are omitted. The call rests on the fitted dose curve; in most records, active means well fitted inhibition curve with a large enough effect; inconclusive means small, poorly fitted or top-dose-only effect, or effect the other way; inactive means no such curve, though single readings can be large or run the other way. Shown is part of a subset that was picked to be rich in actives.

Target: Nuclear receptor ROR-gamma (Mus musculus) (UniProt P51450)
Test: qHTS for inhibitors of ROR gamma transcriptional activity; further: nearly all actives have a fitted effect of over 60% in size
Details: Drosophila S2 Gal4-RORgamma UAS-luciferase reporter, 20 h; series mostly up to 53.6 µM; activity change, negative = inhibition: at the top concentration
How it was run: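 Read-out: Photinus luciferase luminescence; inhibitors lower reporter signal. Insect Schneider cells with Gal4-ROR gamma fusion under metallothionein promoter, UAS reporter; 700 uM final copper sulfate induction, 20 hr, ambient temperature.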
On the % scale 0 is the no-effect control and ±100 the full control effect; potency means the concentration at half of the fitted maximal effect.

Sequence of Nuclear receptor ROR-gamma (Mus musculus) (P51450 whole entry, looked up): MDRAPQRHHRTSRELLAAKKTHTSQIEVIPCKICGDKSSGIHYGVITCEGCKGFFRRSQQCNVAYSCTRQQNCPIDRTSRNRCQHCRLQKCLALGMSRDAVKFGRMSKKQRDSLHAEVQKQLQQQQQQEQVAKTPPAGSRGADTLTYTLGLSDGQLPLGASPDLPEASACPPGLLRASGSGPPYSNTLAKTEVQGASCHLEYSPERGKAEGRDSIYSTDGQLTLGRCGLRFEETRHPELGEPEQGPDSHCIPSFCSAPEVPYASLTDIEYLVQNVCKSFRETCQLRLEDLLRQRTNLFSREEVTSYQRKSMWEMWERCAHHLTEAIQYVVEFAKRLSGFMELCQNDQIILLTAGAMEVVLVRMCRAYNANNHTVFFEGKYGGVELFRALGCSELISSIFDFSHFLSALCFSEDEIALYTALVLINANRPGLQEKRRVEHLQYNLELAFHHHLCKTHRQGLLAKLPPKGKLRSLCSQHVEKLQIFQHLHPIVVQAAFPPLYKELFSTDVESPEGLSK

Row | Compound | Potency | activity change, negative = inhibition
1 | CCn1c(=O)c2ccccc2n(CC(=O)N2CCCc3ccccc32)c1=O | – | -16% (inactive)
2 | Cc1cc(C)cc(N(CC(=O)NC2CCCC2)C(=O)CCC(=O)Nc2nccs2)c1 | – | -15.8% (inactive)
3 | CC(NC(=S)NC1CCCCC1)C(c1ccccc1)N1CCOCC1 (stereo unspecified) | 5.01 µM (active) | –
4 | C/C(CCc1ccccc1)=N\NC(=O)c1ccc(CN2CCOCC2)cc1 | – | -42.7% (inactive)
5 | O=C(Cc1c(Cl)cccc1Cl)NC1CC1 | – | 4.83% (inactive)
6 | CCOC(=O)c1c(C)[nH]c(C)c1S(=O)(=O)N(C)CC(=O)Nc1ccccc1C | – | 6.38% (inactive)
7 | C=CCNC(=S)N1CCc2[nH]c3ccccc3c2C1 | – | -8.55% (inactive)
8 | CCCC(=O)N1CCC(CCC(=O)NC2CC2)CC1 | – | -12.6% (inactive)
9 | CCCNC(=O)c1c(N)n(-c2ccc(S(N)(=O)=O)cc2)c2nc3ccccc3nc12 | 12.6 µM (active) | –
10 | Cc1c(OC(C)C(=O)NCC2CCC(C(=O)O)CC2)ccc2c1oc(=O)c1ccccc12 (stereo unspecified) | – | 13.2% (inactive)
11 | O=C(CCS(=O)(=O)c1ccccc1)NC1CCCC1 | – | 3.1% (inactive)
12 | CC(=O)OC(C(=O)NC1CCCCC1)c1ccccc1 (stereo unspecified) | – | -6.92% [at 10 µM] (inactive)
13 | COc1cc(C(=S)NC2CCCCC2)ccc1O | – | -15.6% (inactive)
14 | O=C(N/N=C1\CCSC1)c1cc(Cl)ccc1O | 11.2 µM (active) | –
15 | O=C(O)c1ccc(S(=O)(=O)N2CCC(Cc3ccccc3)CC2)cc1 | – | -17.6% (inactive)
16 | O=[N+]([O-])c1cc(C(F)(F)F)ccc1NCCc1ccncc1 | – | 21.3% (inactive)
17 | O=C(NCc1cccs1)c1ccc(Br)o1 | – | 5.95% (inactive)
18 | Cc1cc2occ(CC(=O)NNC(=O)c3ccccc3F)c2cc1C | – | 18.8% (inactive)
19 | CSc1nnc2ccc(-c3ccc(C)cc3)nn12 | – | -38.3% (inactive)
20 | CCOc1ccccc1NC(=O)C12CC3CC(C1)CC(c1ccc(C)cc1)(C3)C2 | – | 8.47% (inactive)
21 | C=CCn1c(CCNC(=O)c2cccs2)n[nH]c1=S | 17.8 µM (active) | –
22 | O=c1[nH]nc(CSCc2ccccc2Cl)[nH]1 | – | 13.7% (inactive)

Row | Compound | Potency | activity change, negative = inhibition
23 | CC(C)NC(=S)NN=C1CCCCCCCCCCC1 | 0.447 µM (active) | –
24 | CC(CC(=O)N1CCN(S(=O)(=O)c2ccccc2)CC1)n1cncn1 (stereo unspecified) | – | 3.92% (inactive)
25 | CN(C)CCN(C(=O)C1=COCCO1)c1nc2ccc(Cl)cc2s1 | – | -21% (inactive)
26 | CC(C)CCn1c(=O)c2c(nc3n2CCCN3Cc2ccccc2)n(C)c1=O | – | 39.1% (inactive)
27 | COC(=O)c1ccc(NC(=O)c2cc(Cl)ccc2OC)cc1 | – | 12.9% (inactive)
28 | CCOC(=O)N1CCN(C(=O)COCc2cc(-c3ccc4c(c3)OCO4)on2)CC1 | – | -3.42% (inactive)
29 | CS(=O)(=O)c1ccc2nc(NC(=O)c3ccc(Cl)nc3)sc2c1 | – | 0.945% (inactive)
30 | CCc1ccc(N(CC(=O)Nc2sc3c(c2C(=O)OC)CCCC3)S(C)(=O)=O)cc1 | – | 67.7% (inactive)
31 | COc1ccc(OC)c(C(=O)CSc2nnc(-c3cccs3)o2)c1 | 7.08 µM (active) | –
32 | Cc1ccc(CNCc2ccc3c(c2)OCO3)c(C)c1 | – | -34.2% (inactive)
33 | CCOc1ccc(N(CC)S(=O)(=O)c2cccc3nsnc23)cc1 | – | -23.8% (inactive)
34 | Cn1c(COc2ccc(Cl)cc2)nc2ccccc2c1=O | – | 27% (inactive)
35 | O=c1cc(-c2ccccc2)nc(N2CCCCC2)[nH]1 | – | -5.11% (inactive)
36 | COC(=O)CCc1ccccc1S(=O)(=O)N(CCC(=O)OC)Cc1ccccc1 | – | -5.18% (inactive)
37 | Cc1cccc(NC(=O)C(C)SCc2ccccc2)c1 (stereo unspecified) | – | 6.35% (inactive)
38 | COc1ccc(NC(=O)c2sc3nc(C)nc(N4CCN(c5ccccn5)CC4)c3c2C)c(OC)c1 | – | -30.6% (inactive)
39 | COc1ccc(C(C)NC(=O)C23CC4CC(CC(C4)C2)C3)cc1 (stereo unspecified) | – | 7.13% (inactive)
40 | COc1ccc(OC)c(-n2c(-c3ccn[nH]3)n[nH]c2=S)c1 | – | -4.51% (inactive)
41 | CCN(CC)c1ccc(/C=N/NC(=O)CNC(=O)c2cccnc2)cc1 | – | 11.4% (inactive)
42 | O=C(Nc1ccccc1)Nc1nc2ccccc2s1 | – | -23.2% (inactive)
43 | Cc1noc(C)c1CSCC(=O)N(CCC(C)C)c1c(N)n(Cc2ccccc2)c(=O)[nH]c1=O | – | -24.5% (inactive)
44 | CC(C)c1nnc(NC(=O)CCC(=O)N2CCN(c3cccc(Cl)c3)CC2)s1 | – | 1.43% (inactive)

Row | Compound | Potency | activity change, negative = inhibition
45 | Cn1c(-c2ccco2)nc2cc3ccccc3cc21 | 6.31 µM (active) | –
46 | COCCn1cnc2c1c(=O)n(CC(=O)NN)c(=O)n2Cc1ccccc1 | – | -27.2% (inactive)
47 | CCCCNC(=O)N(O)C1N(/N=C/c2ccc(N(C)C)cc2)C(=S)SC1(C)C (stereo unspecified) | – | -35.3% (inactive)
48 | CSc1cccc(NC(=O)CN2C(=O)COc3ccc(S(=O)(=O)N4CCOCC4)cc32)c1 | – | 8.6% (inactive)
49 | Cc1ccc(SCCSc2ncccn2)cc1 | – | -11% (inactive)
50 | O=C(Nc1nc2ccc([N+](=O)[O-])cc2s1)c1ccncc1 | – | 13% (inactive)
51 | Cc1ccc(C(=O)N/N=C\c2cc(Br)c(Br)o2)cn1 | 11.2 µM (active) | –
52 | CCn1c(C(C)NC(=O)c2ccc(C)cc2)n[nH]c1=S (stereo unspecified) | inactive | –
53 | Cn1c(CCCOc2ccc(Cl)cc2Cl)n[nH]c1=S | 6.31 µM (active) | –
54 | O=C(/C=C/c1ccccc1[N+](=O)[O-])NCC1CCCO1 (stereo unspecified) | – | 16.2% [at 10 µM] (inactive)
55 | Cc1ccc(S(=O)(=O)NCC(=O)Nc2ccc3c(c2)OCCO3)cc1 | – | -2.15% (inactive)
56 | COc1ccc(S(=O)(=O)N2CCC(C(=O)NCCC(=O)NCc3cccc(OC)c3)CC2)cc1 | – | 24.5% (inactive)
57 | Cc1cccc(-n2c(C)cc(/C=N/NC(N)=S)c2C)c1 | 3.55 µM (active) | –
58 | S=C(NCCc1ccccc1)Nc1ccccc1 | 3.16 µM (active) | –
59 | Cc1cc(-c2nnc(SCC(=O)Nc3ccc(S(N)(=O)=O)cc3)n2N)n[nH]1 | – | -28.9% (inactive)
60 | CSc1ncccc1C(=O)NCc1ccccc1Cl | – | -1.28% (inactive)
61 | CSc1cccc(NC(=S)N(C(C)C)C(C)c2ccccn2)c1 (stereo unspecified) | 22.4 µM (active) | –
62 | CCOC(=O)C1=C(CCc2ccccc2)NC(=O)NC1c1ccc2ccccc2c1 (stereo unspecified) | – | 30% (inactive)
63 | COc1ccc(-c2nnc(NC(=O)CS(=O)(=O)c3ccc(Cl)cc3)o2)c(OC)c1 | 17.8 µM (active) | –
64 | COCCc1nn2c(=O)cc(COC(=O)c3cc(OC)c(OC)c(OC)c3)nc2s1 | – | -34.4% (inactive)
65 | CCNc1ncc2ncc(=O)n(CCc3ccccc3)c2n1 | – | -13% (inactive)
66 | CCCCC1S/C(=N/N=C/c2cccs2)NC1=O (stereo unspecified) | 0.112 µM (active) | –
